TDP1 cell noCPT – qHTS for Inhibitors of human tyrosyl-DNA phosphodiesterase 1 (TDP1): qHTS in cells in absence of CPT | Potency, µM (doses to about 46.2 µM), most hits filed as inhibitors | AID 686978, 2013 | DT40 Tdp1-/- hTDP1 cells, no CPT, ATP luminescence, 48 h | 420,000 compounds, 15% hits; note: nearly all actives have a fitted effect of over 55% in size
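Seeded 400 DT40-hTDP1 cells/well (vehicle DMSO, no 20 nM CPT); pinned compounds; ≥48 hr at 37 °C; CellTiter-Glo luminescence as viability measure.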
HT1080 IDH1KD tx – toxicity to HT-1080 IDH1 knockdown cells (counter line); HT-1080 IDH1 knockdown viability, ATP luminescence, 48 h; Potency, µM (series often up to 46.1 µM), most hits filed as cytotoxic; 360,000 compounds, 2% hits
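In this qHTS, HT-1080 cells depleted of IDH1 are exposed for 48 h at 37 °C to compound titrations. Toxicity is scored from CellTiter-Glo luminescence, with DMSO as full viability and medium alone as none.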
DT40 TDP1 CPT – growth inhibition of DT40 Tdp1-/-;hTDP1 cells with camptothecin (screen for TDP1 inhibitors); chicken DT40 Tdp1-/-;hTDP1 cells + 20 nM CPT, ATP luminescence, 48 h; Potency, µM (series often up to 46.2 µM), usual class: inhibitors; 420,000 compounds, 12% hits; AID 686979; note: nearly all actives have a fitted effect of over 55% in size
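Chicken DT40 Tdp1-/- cells complemented with human TDP1, 400 cells/well, exposed to compounds plus 20 nM camptothecin for at least 48 h at 37 C; viability read as ATP content by CellTiter-Glo luminescence.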
HT1080NT lethal – kills 2HG-producing HT-1080-NT fibrosarcoma cells; HT-1080-NT fibrosarcoma viability, CellTiter-Glo ATP luminescence, 48 h; AID 686970; Potency, µM (doses to about 46.1 µM), actives largely listed as cytotoxic; 360,000 compounds, 1.6% hits;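 note: NT is the 2HG producing partner of a matched IDH1 knockdown line; nearly all actives have a fitted effect of over 55% in size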
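A 48-hour cytotoxicity screen used HT-1080-NT cells plated 2 hours before compound delivery. ATP-based CellTiter-Glo luminescence measured viability, normalized to DMSO and no-cell controls.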
IL-1B inflam inh – blocks inflammasome-driven IL-1 beta release; THP-1 LPS/ATP IL-1B secretion, AlphaLISA, 16 h; active compounds read low; activity change, % at 57.5 µM; 360,000 compounds, 4.7% hits; AID 743279; in the data active = activity change below about -50%; inconclusive = mostly about -30% to -49%
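THP-1 cells pretreated 1 hr with compounds (up to 57.5 uM final), then stimulated with LPS (250 ng/mL final) plus ATP (1.25 mM final); secreted IL-1B measured by AlphaLISA after 16 hr, decreased signal indicating inhibition.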
A number is an active result; i = inactive; ? = inconclusive; nt = no result shown; ! = repeats disagree; [ ] = remark or other dose. In the library only some 19% were active in any assay of this set; here they are far more common. Unless noted, calls come from the whole dose curve; as a rule, active = well fitted curve in the direction sought with a large enough effect; inconclusive = small, poorly fitted or top-dose-only effect, or another doubt; inactive = no such curve, though single readings can be large; an effect the other way counts as inactive or inconclusive.

SMILES	TDP1 cell noCPT	HT1080 IDH1KD tx	DT40 TDP1 CPT	HT1080NT lethal	IL-1B inflam inh
O=c1ccc(-c2ccc(S(=O)(=O)Nc3ccccc3Cl)o2)n[nH]1	i	i	i	i	i
Cc1ccc(NC(=O)CSc2nnc(N)s2)cc1S(=O)(=O)N1CCOCC1	i	i	i	i	i
CCOC(=O)C1(C)CCN1C(=O)c1ccc(-c2ccccc2)cc1 (configuration not stated)	15µM	i	i	i	i
Cn1cc(CN2CCC(C3(c4ccccn4)NC(=O)N(CC4CCCO4)C3=O)CC2)c2ccccc21 (configuration not stated)	i	nt	?	nt	nt
O=C(NCc1ccccc1)C1CCCN(c2ncnc3c2nc2n3CCCCC2)C1 (configuration not stated)	21µM	i	?	i	i
O=C(/C=C/c1ccccc1)NC(=S)Nc1ccccc1	?	i	i	i	-61.2
Clc1ccc(NCn2cncn2)nc1	i	i	23.1µM	i	i
Cc1ccc(C)n1-c1ccc(NC(=O)c2ccccc2)cc1	?	i	?	i	-53
O=S(=O)(Nc1ccc(N2CCCCC2)cc1)c1ccc(F)cc1	29.1µM	i	16.4µM	i	i
CCn1c(=S)sc2c(=O)n(CC(=O)Nc3cccc(Cl)c3)c(C)nc21	i	?	?	?	?
Cc1ccc2nc(-c3ccc(Cl)cc3)c(Cc3cccc(Cl)c3)n2c1	?	?	?	?	i
Cc1cc(Cl)ccc1NC(=O)C1COc2ccccc2O1 (configuration not stated)	?	i	i	i	i
Cc1cc(SCC(=O)NCCC2=CCCCC2)nc2ccccc12	?	i	?	i	i
CC1CC(C)CN(C(=O)CSC2=Nc3ccccc3C3=NC(Cc4c[nH]c5ccccc45)C(=O)N23)C1 (configuration not stated)	16.4µM	i	?	i	i
CCOC(=O)c1ccc(NC(=O)CSc2nnnn2CCCO)cc1	i	i	i	i	i
CCN(c1ccc(OC)cc1)S(=O)(=O)c1nnc(NC(=O)COc2ccccc2)s1	?	i	i	i	i
O=C(c1ccccc1C(=O)N1CCN(c2ccccc2F)CC1)N1CCN(c2ccccc2F)CC1	?	i	18µM	i	i
COC(=O)c1ccc(C(=O)OC)c(NC(=O)c2c(-c3ccccc3)noc2C)c1	6.51µM	nt	6.51µM	nt	nt
COc1cccc(C(=O)NC(=S)Nc2ccccc2N2CCCC2)c1	?	i	23µM	i	i
CCN1CCN(S(=O)(=O)c2cc(OCC(=O)NC3CCCCC3)c(C)cc2Cl)CC1	?	i	23.1µM	i	?
C[C@@H]1CN([C@@H](C)CO)C(=O)c2cc(-c3ccccc3F)cnc2O[C@H]1CN(C)Cc1cccc(F)c1	23.1µM	i	?	i	i
COc1ccccc1/C=C/C=N/NC(=O)c1cccs1	6.51µM	i	20.6µM	i	i
O=C(CN(Cc1cccs1)S(=O)(=O)c1ccc(S(=O)(=O)NC2CCCCC2)cc1)Nc1ccccc1	18µM	i	21µM	i	i
COc1ccccc1CCC(=O)OCC(=O)Nc1c(C)nn(-c2ccccc2)c1C	i	i	i	i	i
Cc1nnc(SCCn2c(N3CCCC(C)C3)nc3c2c(=O)n(C)c(=O)n3C)s1 (configuration not stated)	?	i	i	i	i
SMILES	TDP1 cell noCPT	HT1080 IDH1KD tx	DT40 TDP1 CPT	HT1080NT lethal	IL-1B inflam inh
COc1ccc(-n2c(SCC3OCCO3)nc3c(sc(=S)n3-c3ccccc3)c2=O)cc1OC	i	i	i	i	i
CCN(CC(=O)NCc1cccs1)C(=O)c1ccc(NS(=O)(=O)c2cccc([N+](=O)[O-])c2)cc1	i	i	i	i	i
COc1cccc(/C=C2/CN(C)CC3=C2OC(N)=C(C#N)C3c2cccc(OC)c2)c1 (configuration not stated)	16µM	?	18µM	?	?
COc1cccc(Cn2nc3c4cc(F)ccc4n(Cc4ccc(F)cc4)cc-3c2=O)c1	?	i	i	i	i
CCN(C(=O)COC(=O)c1cc2c(s1)CCC(C)C2)c1c(N)n(Cc2ccccc2)c(=O)[nH]c1=O (configuration not stated)	?	i	16µM	i	i
CCOc1ccc(NC(=O)CCc2c(C)nc3c4c(C)cc(C)nc4nn3c2C)cc1	i	nt	i	nt	nt
CC(C)(C)c1ccc(C(=O)NN2C(=O)CSC2=S)cc1	i	i	i	i	i
Nc1c(C(=O)Nc2ccccc2)nnn1-c1ccc2c(c1)OCCO2	?	i	i	i	-59.8
Cc1[nH]c2ccccc2c1C1=NNC(=Nc2ccc(F)cc2)SC1	?	i	?	i	-66
CCCC1CCC(c2ccc(C(=O)NN)cc2)CC1 (configuration not stated)	29µM	i	29µM	i	i
Cc1ccc2c(C)c(C(=O)N(Cc3cccs3)C3CCS(=O)(=O)C3)oc2c1 (configuration not stated)	?	i	?	i	?
Cc1ccc(C2=NOC(=O)/C2=C\c2ccc(C)o2)cc1	23µM	i	13µM	i	i
CCOC(=O)[C@]12CCCC=C1N(Cc1ccc(Cl)cc1Cl)C(=O)[C@H](CC(=O)NCc1cccc(C(F)(F)F)c1)C2	18µM	?	15µM	33µM	-55
CC(C)c1ccc(NC(=O)c2cc(S(=O)(=O)NCC3COc4ccccc4O3)ccc2F)cc1 (configuration not stated)	18µM	?	23µM	?	-69
COC(=O)c1c(NC(=O)CS(=O)(=O)c2ccc(C)cc2)sc2c1CCCC2	16µM	nt	?	nt	nt
Cc1ccc(Cl)cc1N1CCN(C(=O)c2ccc3c(c2)N(Cc2ccccc2)CCS3)CC1	23µM	nt	16µM	nt	nt
COC(=O)CNC(=O)CN1C(=O)N(c2ccc(Cl)cc2)C(N(O)C(=O)Nc2ccc(Cl)cc2)C1(C)C (configuration not stated)	i	i[9.24 µM]	i	i	i
CCOC(=O)[C@@H]1[C@H]2COc3cc(OC)ccc3[C@H]2N2C(=O)N(c3ccc(C(F)(F)F)cc3)C(=O)[C@]12C	20.6µM	?	14.6µM	?	i
Cc1ccc(CCNC(=O)CN(C)S(=O)(=O)c2ccc3c(c2)n(C)c(=O)c(=O)n3C)cc1	i	i	i	i	i
COC(=O)c1cccc2c1NC(=O)C2=O	20.6µM	i	i	i	i
Cc1ccc(/C=C/C(=O)c2ccccc2)cc1	?	nt	?	nt	-67
